# PI5P4Ka inh = inhibitors of human PI5P4K alpha | P48426 | PI5P4Kalpha enzyme, ADP-Glo luminescence, 60 min; stronger effect = lower value | max response, % | actives 1.2% (n = 330,000); active = max response of -50% or lower; inconclusive = between -30% and -50%; inactive = -30% or higher; also: value at the top dose of about 77 µM; % is scaled to controls: 0 for no effect and ±100 for the full control effect
#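 ADP-Glo luminescence end-point read after a 60 min room-temperature kinase reaction of PI5P4Kalpha plus substrate, initiated with ATP at 5 microM final. Buffer: 0.038 M HEPES pH 7.4, EGTA, 0.1% CHAPS, 5% DMSO.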
# JMJD2A Tudor inh = blocks the human JMJD2A Tudor domain | actives 4.4% (n = 390,000) | Potency, µM (top dose mostly 114 µM), for the others: at the highest dose activity change, negative = inhibition, hits mostly inhibitors | AlphaScreen JMJD2A-Tudor / H3K4me3 peptide binding; also: potency is read from the fitted curve at half-maximal effect; % is scaled to controls: 0 for no effect and ±100 for the full control effect; nearly all actives have a fitted effect of over 50% in size
# Target sequence (O75164 whole entry, looked up, the tested form may be a part): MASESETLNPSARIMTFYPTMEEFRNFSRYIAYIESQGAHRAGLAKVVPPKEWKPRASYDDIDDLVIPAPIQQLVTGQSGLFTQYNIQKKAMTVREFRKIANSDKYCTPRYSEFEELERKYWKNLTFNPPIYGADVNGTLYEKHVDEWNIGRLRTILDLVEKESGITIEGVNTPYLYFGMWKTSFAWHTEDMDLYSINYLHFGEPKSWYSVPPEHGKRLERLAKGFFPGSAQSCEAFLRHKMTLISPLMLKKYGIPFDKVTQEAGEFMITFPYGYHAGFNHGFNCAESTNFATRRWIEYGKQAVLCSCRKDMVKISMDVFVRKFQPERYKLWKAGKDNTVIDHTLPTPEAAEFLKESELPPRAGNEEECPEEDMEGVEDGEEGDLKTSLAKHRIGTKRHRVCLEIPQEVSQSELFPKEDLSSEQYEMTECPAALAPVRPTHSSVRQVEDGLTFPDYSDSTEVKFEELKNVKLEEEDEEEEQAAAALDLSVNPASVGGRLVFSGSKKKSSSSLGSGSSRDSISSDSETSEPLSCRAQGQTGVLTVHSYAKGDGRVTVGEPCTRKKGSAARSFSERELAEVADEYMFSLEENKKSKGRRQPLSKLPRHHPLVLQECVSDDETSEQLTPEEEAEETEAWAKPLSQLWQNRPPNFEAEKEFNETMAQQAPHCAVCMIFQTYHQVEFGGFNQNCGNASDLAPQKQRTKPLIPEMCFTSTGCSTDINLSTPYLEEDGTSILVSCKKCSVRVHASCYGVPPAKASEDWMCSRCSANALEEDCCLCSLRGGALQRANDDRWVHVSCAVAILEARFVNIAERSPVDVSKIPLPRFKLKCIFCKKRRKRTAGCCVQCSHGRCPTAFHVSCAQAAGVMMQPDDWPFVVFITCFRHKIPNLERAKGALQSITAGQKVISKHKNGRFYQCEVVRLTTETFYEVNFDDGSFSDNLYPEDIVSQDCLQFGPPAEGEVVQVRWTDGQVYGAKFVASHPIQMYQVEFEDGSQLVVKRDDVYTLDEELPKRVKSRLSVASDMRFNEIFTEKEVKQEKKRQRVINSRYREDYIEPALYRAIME
# G9a inh = inhibitors of human histone lysine methyltransferase G9a; Potency, µM (titrated, usually from 102 µM), inactives show at the top dose activity, negative = inhibition, most hits filed as inhibitors; actives 8.8% (n = 350,000); G9a H3K9 monomethylation, AlphaScreen, 2 h; also: potency is read from the fitted curve at half-maximal effect; % is scaled to controls: 0 for no effect and ±100 for the full control effect; nearly all actives have a fitted effect of over 75% in size
#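 AlphaScreen read-out: biotin-H3K9 peptide (500 nM) methylation by 20 nM enzyme with 20 uM SAM, 2 h at room temperature after 15 min compound preincubation; anti-monomethyl H3K9 antibody plus donor/acceptor beads, 10 min dark.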
# HP1b chromo inh = HP1-beta chromodomain-methylated histone interaction inhibition | AlphaScreen HP1-beta / biotin-H3K9me3 peptide binding | P83916 | actives 0.56% (n = 390,000) | Potency, µM (top dose mostly 114 µM), inactives show top-dose activity change, negative = inhibition, usual class: inhibitors; also: potency is read from the fitted curve at half-maximal effect; nearly all actives have a fitted effect of over 70% in size
#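 AlphaScreen: HP1-beta (50 nM) preformed 30 min with biotin-H3(1-18)K9me3 peptide (50 nM) in PBS pH 7.4, 0.01% Tween-20. Compound added for 30 min at RT, then streptavidin donor/nickel chelate acceptor beads (10 ug/mL) for 30 min.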
# BAZ2B inh = BAZ2B (human) inhibition. Potency, µM (doses to about 114 µM), for inactives: at the top dose activity change, negative = inhibition, hits mostly inhibitors. AlphaScreen BAZ2B-H3K14Ac peptide displacement. AID 504333. actives 4.4% (n = 360,000). Q9UIF8; also: potency is read from the fitted curve at half-maximal effect; % is scaled to controls: 0 for no effect and ±100 for the full control effect; nearly all actives have a fitted effect of over 60% in size
#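 AlphaScreen displacement of biotin-H3(5-23)K14Ac peptide (50 nM final) from BAZ2B (50 nM final) in PBS pH 7.4, 0.01% Tween-20; complex preformed 30 min RT, then compounds (top 110 uM) 30 min RT, beads 20 min dark.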
# PLK1 PBD inh = inhibitors of human PLK1 polo-box domain binding. actives 2.8% (n = 360,000). AID 720504. Plk1 PBD binding of FITC phosphopeptide, fluorescence polarization. Potency, µM, for the others: max response, negative = inhibition, most hits filed as inhibitors. P53350; also: potency is read from the fitted curve at half-maximal effect; series mostly up to about 57 µM; % is scaled to controls: 0 for no effect and ±100 for the full control effect; nearly all actives have a fitted effect of over 65% in size
# Numbers without * were called inactive; ? = inconclusive; . = no result given; [ ] = another dose, or the depositor's remark. The list is not random: actives were taken first. Their share in the collection is about 12%. Unless noted, calls follow the shape of the dose curve; as a rule, active = well fitted curve in the direction sought with a large enough effect; inconclusive = small, poorly fitted or top-dose-only effect, or another doubt; inactive = no such curve, though single readings can be large; an effect the other way counts as inactive or inconclusive.
SMILES,PI5P4Ka inh,JMJD2A Tudor inh,G9a inh,HP1b chromo inh,BAZ2B inh,PLK1 PBD inh
O=C(N/N=C/c1ccc(O)cc1O)/C(=C/c1ccccc1)CCO,-5,79µM*,46%[59 µM],12%,-39%,-3%
CCOc1ccc(/C=C2\SC(=S)N(CCC(=O)N(CCO)c3ccccc3)C2=O)cc1,4,?,16µM*,-25%,?,1%
CCC(=O)N1c2ccccc2CC1C(=O)NCCCN1CCN(c2ccccc2)CC1 (centres undefined),.,-28%,6%[59 µM],4%,?,.
COCCN1C(=O)C(=O)/C(=C(/O)c2cccc(OC)c2)C1c1ccc(C)o1 (centres undefined),0,?,18%[12.7 µM],43%,-30%,-17%
COc1ccc(NC(=O)N2CCCC3(CCN(S(C)(=O)=O)CC3)C2)cc1,.,.,6%[12.7 µM],.,.,.
O=C(NCC(c1ccc(Cl)cc1)N1CCCCC1)c1ccc(F)cc1 (centres undefined),.,2%,3%[59 µM],40%,4%,.
CCCCN1C(=O)C(CC(=O)NC2CCCC2)CC(C(=O)N2CCOCC2)=C1C (centres undefined),0,.,.,.,.,6%
O=C(On1c(-c2ccccc2)nc2ccccc2c1=O)c1ccco1,.,89µM*,?,-4%,-29%,17µM*
CCN(CC)CCN(C(=O)C1=COCCO1)c1nc2c(OC)ccc(OC)c2s1,-1,-17%,45µM*,17%,-21%,0%
CC(=O)COC(=O)c1ccc2noc(-c3ccccc3)c2c1,?,-32%,-5%,8%,50µM*,-1%
Cc1ccc(C)c(N2N=C(C(=O)NCCN3C(=O)S/C(=C\c4cccnc4)C3=O)CCC2=O)c1,-27,-23%,?,-7%,3%,-11%
Cc1[nH]c2ccc(C(=O)N3CCN(c4ccccc4F)CC3)cc2c1C,.,89µM*,?,?,?,.
Cc1cccc(NC(=O)c2ccc(S(=O)(=O)N3CC(C)OC(C)C3)cc2)n1 (centres undefined),-4,-22%,2%,3%,9%,-5%
COc1ccc(-c2nc(C)c(CCNC(=O)C(=O)Nc3ccccc3C#N)s2)cc1OC,.,-13%,2%[59 µM],19%[57 µM],2%,.
O=c1c2c3c(sc2nc2n1CCC2)CCC3,0,-14%,5%[59 µM],41%,-1%,-10%
C=CCc1ccc(OCCOCCOc2ccc(C)cc2[N+](=O)[O-])c(OC)c1,1,-14%,35%,51%,5%,-11%
COc1ccc(Oc2ncc3nc(-c4ccc(F)cc4)c(=O)n(CCC#N)c3n2)cc1,.,.,-1%[0.501 µM],.,.,.
O=C(N/N=C/c1cn(Cc2ccccc2)c2ccccc12)c1cc(O)cc(O)c1,?,?,79µM*,-18%,50µM*,-4%
COc1ccc(N=Cc2cc(Cc3ccccc3Cl)cc([N+](=O)[O-])c2O)cc1OC,?,?,40µM*,-14%,?,?
COC(=O)[C@@H](NC(=O)c1ccc2c(c1)S(=O)(=O)c1ccccc1C2=O)C(C)C,-2,-27%,7%,-17%,-2%,-10%
Cc1cc(N2CCN(Cc3cn(C)nc3-c3cccc(Cl)c3)CC2)cc(C)n1,14,-15%,.,0%,45µM*,-8%
CC(O)(C#CCN1CCCCCC1)c1ccccc1 (centres undefined),6,-20%[11.4 µM],50µM*,5%,2%,30µM*
COc1ccc(/C=N/NC(=O)c2ccccc2)cc1CN1CCN(c2ccc(F)cc2)CC1,-12,-16%,26%[12.7 µM],1%,-5%,-11%
COc1cc(OC)cc(C(=O)NCCN2CCOCC2)c1,7,10µM*,8.9µM*,?,50µM*,-1%
CN(C)c1ccc([N+](=O)[O-])cc1C(=O)O,5,-5%,-9%,33%,2%,2%
S=C=Nc1ccc(N=C=S)cc1,.,.,31%[12.7 µM],.,.,.
CN(C)Cc1cccc([N+](=O)[O-])c1O,1,-21%[11.4 µM],50µM*,22%,-17%,-7%
